Assay results as given in PubChem BioAssay AID687020 (Broad Institute, 2013).
In all, about 1,400 compounds went through this assay and about 100 (7.1%) were called active. How the calls were made is not given here. Only a sample is shown. Results with a measured potency or affinity are listed apart.

Experiment: viability loss in Vero cells – cell-based, plate reader, cherry-pick samples, cytotoxicity control, dose response (AID 687020);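 further: compounds incubated with cells for three days before luminescence read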
Details: series mostly up to 19.5 µM

Structure (SMILES) | outcome
COc1ccc(-c2cnc3n2CCCCC3)cc1 | inactive
CC(=O)N1CCN(C(=O)COC(=O)COc2c(C)cc(C)cc2C)CC1 | inactive
Cc1ccc(S(=O)(=O)N2CCOCC2)cc1NC(=O)CN(C)CC(=O)Nc1cccc(F)c1 | inactive
COc1cccc(NC(=O)CN(C)C(=O)Cc2ccc3c(c2)OCCO3)c1 | inactive
COC(=O)c1cn(C(=O)c2ccc(OC)c(OC)c2)c2ccccc12 | inactive
COc1ccc(COC(=O)C2=C(C)NC(=O)NC2c2ccccc2F)cc1 (configuration not stated) | inactive
CCN(CC)C(=O)C1CCN(Cc2ccc(OCc3ccccc3)cc2)CC1 | inactive
CC(C)C[C@@H](COc1ccccc1)N1CCN(CCc2ccccc2)CCC1=O | inactive
CCCN1CCC(=O)N([C@H](CSc2ccccc2)Cc2ccccc2)CC1 | inactive
N#CC[C@H](c1ccccc1)N1CCN(Cc2ccccc2)CCC1=O | inactive
Cc1noc(C)c1NC(=O)Nc1ccc2c(c1)CC(=O)N([C@@H](C)CO)C[C@H](C)[C@@H](CN(C)C(=O)Nc1ccccc1)O2 | inactive
CCOc1ccc2[nH]cc(S(=O)(=O)c3ccc(C)cc3)c(=O)c2c1 | inactive
O=C(Oc1ccccc1)c1ccccc1C(=O)Oc1ccccc1 | inactive
COc1ccc(NC(=O)c2cc3ccccc3cc2O)cc1 | inactive
COc1ccc(N2CCN(CC(O)COc3ccc(F)cc3)CC2)cc1 (configuration not stated) | inactive
Clc1cc(Br)ccc1OCCOCCN1CCCC1 | inactive
Clc1cc(Br)ccc1OCCCn1ccnc1 | inactive
N#CCc1ccc(NC(=O)c2cc(S(=O)(=O)N3CCOCC3)ccc2Cl)cc1 | inactive
COc1ccc(-c2cc(N3C(=O)Nc4ccccc4N3O)n[nH]2)cc1OC | inactive
CCNC(=O)N(C)C[C@H]1N[C@@](CC)(C(=O)OC)[C@H]2C(=O)N(Cc3ccccc3)C(=O)[C@@H]12 | inactive
Cc1ccccc1N1Cc2ccccc2C1=O | inactive

Structure (SMILES) | outcome
CN1CCN(S(=O)(=O)c2cccs2)CC1 | inactive
COc1ccc(S(=O)(=O)N2CCCCC2c2cc(C(=O)Nc3ccccc3)no2)cc1 (configuration not stated) | inactive
O=C(NCc1ccc(Cl)c(Cl)c1)c1cc(C2CCCCN2C(=O)OCCF)on1 (configuration not stated) | inactive
COC(=O)N1CCCCC1c1cc(C(=O)Nc2ccccc2Cl)no1 (configuration not stated) | inactive
Cc1ccc(F)cc1C(=O)N1CCCCC1c1cc(C(=O)NC(C)C)no1 (configuration not stated) | inactive
Cc1ccc(NC(=O)C2CCN(S(C)(=O)=O)CC2)cc1Cl | inactive
C[C@H](NC(=O)[C@H]1[C@H](CO)[C@H]2Cn3c(cccc3=O)[C@@H]1N2Cc1cccnc1)c1ccccc1 | inactive
CC(C)(C(=O)N1CCC1(C)C(=O)Nc1ccccc1Br)c1ccccc1 (configuration not stated) | inactive
Cc1c(C(=O)NCc2ccc(C#N)cc2)sc(=O)n1Cc1ccccn1 | inactive
COc1ccc2oc(C(=O)OC(C)C(=O)N3CCC(C)CC3)c(C)c2c1 (configuration not stated) | inactive
Cc1ccc2oc(C(=O)N(Cc3ccncc3)CC3CCCO3)c(C)c2c1 (configuration not stated) | inactive
Cc1ccc(S(=O)(=O)Nc2ccc(O)c3ncccc23)cc1 | inactive
COCCNC(=O)C1CCC(CNS(=O)(=O)c2ccc(F)cc2)CC1 (configuration not stated) | inactive
CCCC(=O)Nc1ccc2nn(-c3ccc(OC)cc3)nc2c1 | inactive
COc1cc(C(=O)OCCCN2CCOCC2)cc(OC)c1OC | inactive
CCN(CC)S(=O)(=O)c1cccc(C(=O)NCC2(N3CCOCC3)CCCCC2)c1 | inactive
CC(C)C[C@@H](CN1C(=O)C(=O)NC[C@@H]1CC(C)C)NC(=O)Cc1ccccc1 | inactive
CCNC(=O)C[C@H]1CC[C@H]2[C@@H](COC[C@H](O)CN2Cc2ccc(Cl)c(Cl)c2)O1 | inactive
Cc1cccc(C)c1NC(=O)C1(C)CSCC(=O)N1Cc1cccc(C(F)(F)F)c1 (configuration not stated) | inactive
C=Cc1ccc(Cn2c(C)c(C(=O)NCc3cccc(C(F)(F)F)c3)sc2=O)cc1 | inactive
CC(=O)Nc1ccc(OCCCN2CCC(C(O)(c3ccccc3)c3ccccc3)CC2)cc1 | inactive

Structure (SMILES) | outcome
O=C(Nc1ccc(F)cc1)C1CCCN(S(=O)(=O)c2ccc3[nH]c(=O)ccc3c2)C1 (configuration not stated) | inactive
Cc1ccc(NC(=O)C2(c3cccs3)CCOCC2)cc1C | inactive
Cc1ccc(NC(=O)CN2CCC(NC(=O)c3cccc(F)c3)CC2)cc1C | inactive
Nc1nc2c(ncn2[C@@H]2O[C@H](CNCc3ccc(F)c(N4CCOCC4)c3)[C@@H](O)[C@H]2O)c(=O)[nH]1 | inactive
CC1(c2nnnn2Cc2ccccc2)CCC(=O)N1CCCn1ccnc1 (configuration not stated) | inactive
COc1ccc(NC(=O)CN(C)C(=O)CC2CCCC2)cc1 | inactive
COC(=O)c1c(-c2ccc(OC)cc2)sc2cc3c(cc12)OCO3 | inactive
CC1CCN(C(=O)COC(=O)CNC(=O)c2ccccc2F)CC1 | inactive
Nc1sc(-c2ccccc2)cc1C(=O)NCCN1CCOCC1 | inactive
COc1ccc(-c2nc(CN3CCC(C(=O)N4CCOCC4)CC3)c(C)o2)c(OC)c1 | inactive
O=C(NCC1CCCCC1)[C@H]1[C@H](CO)[C@H]2Cn3c(cccc3=O)[C@@H]1N2CCc1ccccc1 | inactive
O=C(c1cccnc1)N1CC2(C1)[C@H](c1ccccc1)[C@@H](CO)N2Cc1ccccc1 | inactive
CN(C)CC#Cc1ccc([C@H]2[C@@H](CO)N(C(=O)C3CCC3)[C@H]2C#N)cc1 | inactive
COC(=O)[C@H]1CN(C(=O)c2ccccc2)C(=O)N1 | inactive
COc1cc2cc(CCCOC(=O)CCCC(=O)O)oc(=O)c2cc1OC | inactive
O=C(CCNC(=O)OCC1c2ccccc2-c2ccccc21)NOCc1ccccc1 | inactive
Cc1cccc(C)c1OCC(=O)NNC(=O)CCCn1c(=O)oc2ccccc21 | inactive
CC(=O)NCCC(=O)Nc1cc(S(=O)(=O)N2CCCCC2)ccc1N1CCN(C)CC1 | inactive
C[C@@H]1CCCCO[C@@H](CN(C)C(=O)Cc2ccccc2)[C@H](C)CN([C@H](C)CO)C(=O)c2cc(NS(=O)(=O)c3ccc(Cl)cc3)ccc2O1 | inactive
CN(C)c1ccc2c(c1)[C@H]1C[C@@H](CC(=O)NCc3ccc(Oc4ccccc4)cc3)O[C@H](CO)[C@H]1O2 | inactive
